Among the data in PubChem BioAssay (NCI) are growth values, retold here.

Compounds without any hit were thinned out: in the full panel of roughly 83,000, 20% have a hit.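 How to read the values: 0–100, growth inhibition (40 = 60% inhibited); 0, no net growth; -100 to 0, cell death (-40 = 40% of starting cells died; -100 = all dead).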 Values without a mark were called inactive. The source made the active and inactive calls. Rule for the calls: active = growth percent below 10; inactive = the rest.

Common to all, as to experiment: NCI-60 one-dose screen, 48 h (100 = growth as untreated, 0 = no growth, -100 = all killed)
What all share (conditions): 10 µM unless noted

Assay [1] deals with NCI-H23 lung.
The subject of assay [2] is NCI-H226 lung.
Assay [3] has as its system NCI-H322M lung.
Assay [4] has as its system HOP-62 NSCLC.
Assay [5] deals with NCI-H460 lung.
For assay [6], the system named is HOP-92 NSCLC.
For assay [7], the system named is NCI-H522 lung.
Assay [8] has as its system A549/ATCC NSCLC.
The subject of assay [9] is 786-0 renal.
For assay [10], the system named is COLO 205 colon.

`COc1ccc(C2CC(c3cccs3)=NN2c2ccc(S(=O)(=O)NC(=O)Nc3ccc(C)cc3)cc2)cc1` (stereo not given): the growth in assay [1] is 98.5%; in assay [2], 110%; in assay [3] it was 104%; in [4] it was 76.9%; in [5], 103%; in assay [6], 84.9%. In addition, the growth in assay [7] is 91.5%; in [8], 102%; in assay [9] it was 104%; in [10] it was -54.6% (active).

With `O=C(NNC(=S)Nc1ccccc1)c1ccccn1`, the growth in assay [1] was 73.1%; in [2], 43.4%; in assay [3], 23.3%; in assay [4], 37.9%; in assay [5], 21.2%; in [6], 16.7%. Further, the growth in assay [7] was 69%; in assay [8] it was 24.3%; in assay [9], 22.6%; in [10] it was 22.5%.

As to `CCC1CCc2nc3sc(C(=O)Nc4ccccc4F)c(N)c3cc2C1` (stereo not given), the growth in [1] was 78.2%; in [2], 89.8%; in [3], 92.8%; in assay [4], 76.4%; in [5] it was 75.4%; in assay [6], 58.3%. Besides, the growth in assay [7] was 71.9%; in assay [8], 79.5%; in assay [9], 91.4%; in assay [10] it was 64.2%.

Consider `CNC(=O)c1cc(Oc2ccc3c(c2)sc2nc(-c4ccc(Cl)cc4)cn23)ccn1`, for which the growth in assay [1] is 72.6%; in [2], 38.9%; in assay [3], 92.9%; in [4] it was 62.5%; in assay [5], 81.8%; in assay [6], 76.8%. For the same compound, the growth is 61.7% in [7], 79.4% in assay [8], 77.9% in [9] and 114% in assay [10].

Take `Cc1c(C2=NNC(c3ccc4c(c3)OCO4)C2)[n+]([O-])c2ccccc2[n+]1[O-]` (stereo not given): the growth in assay [1] is 93.8%; in [2], 102%; in [3] it was 161%; in [4], 92.1%; in [5] it was 111%; in assay [6], 83.6%. For the same compound, the growth in [7] is 95.9%; in assay [8], 109%; in assay [9] it was 106%; in [10] it was 101%.

`CCOC(=O)C1=C(CSC(=S)N(C2CCCCC2)C2CCCCC2)N(C)C(=O)NC1c1ccccc1` (stereo not given): the growth in [1] was 76.5%; in assay [2], 58.8%; in assay [3] it was 91.9%; in assay [4], 63.1%; in [5] it was 12.7%; in [6], 69%. Also, the growth in assay [7] is 58.1%; in assay [8], 47.2%; in [9], 48.6%; in assay [10], 60.6%.

Take `O=C1CCCCN1CCCCC#Cc1ccccc1C#Cc1ccccn1`: the growth in [1] is 101%; in [2] it was 92%; in [3], 85.7%; in assay [4], 101%; in [5], 115%; in assay [6] it was 73.2%. The growth in assay [7] is 112%; in assay [8] it was 112%; in assay [9], 102%; in assay [10], 103%.

For the compound `CC(C)(C)c1ccc(S(=O)(=O)Oc2ccc3c4c(c(=O)oc3c2)CCCCC4)cc1`, the growth in assay [1] was 43%; in [2], 56.7%; in assay [3], 85.9%; in assay [4], 85.2%; in assay [5], 43.2%; in [6], 3.94% (active). Moreover, the growth in [7] is -14.1% (active); in assay [8], 59.3%; in [9], 60.8%; in assay [10] it was 37.4%.

Take `CCN(Cc1ccc(CN(CC)C(=O)C(Br)Br)cc1)C(=O)C(Br)Br`: the growth in assay [1] is 43.3%; in [2] it was 59.1%; in assay [3] it was 26.3%; in assay [4], 74.8%; in assay [5], 2.41% (active); in assay [6], 60.7%. Moreover, the growth in assay [7] was 32.5%; in [8], 25.2%; in assay [9], 59.4%; in assay [10] it was 3.56% (active).

Take `C/C(=N\NC(=O)CC#N)c1cc2cc(Cl)ccc2o1`: the growth is 97.2% in assay [1]; 94.6% in assay [2]; 97.2% in [3]; 92.8% in assay [4]; 94.2% in assay [5]; -13.3% (active) in assay [6]. In addition, the growth was 84.4% in assay [7], 111% in [8], 105% in assay [9] and 99.7% in assay [10].

For the compound `COc1cccc2cc(-c3cc4ccccc4[nH]3)/c(=N/C(=S)Nc3ccccc3)oc12`, the growth in [1] was 61.8%; in assay [2] it was 69.9%; in assay [3] it was 84%; in assay [4], 18.5%; in assay [5] it was 69.3%; in assay [6] it was 5.47% (active). The growth was 88.1% in [7], 91.4% in assay [8], 59.4% in [9] and 98.1% in assay [10].

On to `Nc1cc2c(cc1N)-c1cc(N)c(N)cc1C2`, for which the growth was 95% in [1]; 98% in [2]; 102% in assay [3]; 95.5% in [4]; 105% in assay [5]; 86.7% in assay [6]. The growth in [7] was 88.3%; in [8], 97.9%; in assay [9] it was 100%; in assay [10] it was 116%.

Take `Cn1c(=O)c2c(nc3n2CCN(CCc2ccc(OCCN4CCOCC4)cc2)C3)n(C)c1=O`: the growth in assay [1] is 101%; in assay [2], 100%; in assay [3] it was 100%; in assay [4], 106%; in assay [5] it was 107%; in [6], 96.6%. Also, the growth in assay [7] was 94.2%; in [8] it was 99.4%; in [9] it was 99.6%; in assay [10], 115%.

Consider `O=C1CCC(=O)N1Cc1ccccc1`, for which the growth in assay [1] is 86.7%; in assay [2], 89.5%; in [3], 98.2%; in assay [4], 107%; in [5], 106%; in assay [6] it was 89.9%. For the same compound, the growth was 102% in [7], 102% in assay [8], 104% in assay [9] and 111% in assay [10].
